Source: the supplement of paper PMC7411640
Where a name gives a salt, the structure may show the parent alone.

The molecules below were run on MDA-MB-468 (assay: phospho-S6 immunofluorescence (DAPI-normalised), per-plate z-score; higher = higher phospho-S6 signal (less pathway suppression)). Conditions: co-treatment: GDC0941 450 nM; 24 h.
Protocol: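 GPCR-targeted compound library (MedChemExpress HY-L006) tested on MDA-MB-468 PTEN-null TNBC cells in 384-well plates at 0.1, 1 or 10 uM, combined with vehicle, GDC0941 450 nM or lapatinib 1 uM, for 24 h. Phospho-S6 (S240/244) immunofluorescence normalised to DAPI and expressed as a per-plate z-score; values are the mean of biological triplicates.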

Compared with `OC(CNCC(O)C1CCc2cc(F)ccc2O1)C1CCc2cc(F)ccc2O1` (configuration not stated) [Nebivolol (hydrochloride)] (compound 10 µM), `O=C(CCCN1CCC(O)(c2ccc(Cl)cc2)CC1)c1ccc(F)cc1` [Haloperidol] (compound 10 µM) is higher in “phospho-S6 immunofluorescence (z-score)” value: -2.5 for the first, 1.78 for the second.

Compared with `O=C(NCC(=O)N1CC[C@H](N[C@H]2CC[C@@](O)(c3ccc(-c4ncccn4)cn3)CC2)C1)c1cccc(C(F)(F)F)c1` (compound 10 µM), `CCNC1(C(N)=O)CCN(c2ncnc3c2nc(-c2ccccc2Cl)n3-c2ccc(Cl)cc2)CC1` [Otenabant] (compound 10 µM) is lower in “phospho-S6 immunofluorescence (z-score)” value: -0.86 for the first, -1.75 for the second.

First: CN1CC2c3ccccc3Oc3ccc(Cl)cc3C2C1 (configuration not stated) [Asenapine (hydrochloride)] (compound 10 µM)
Second: Clc1ccc2c(c1)N=C(N1CCNCC1)c1ccccc1N2 [N-Desmethylclozapine] (compound 10 µM)
The “phospho-S6 immunofluorescence (z-score)” value of the first is lower: -0.8 for the first, -0.56 for the second.

Going from `CC(C)(C)NC[C@H](O)COc1nsnc1N1CCOCC1` [(S)-Timolol (Maleate)] (compound 10 µM) to `CCOC(=O)N1CCC(=C2c3ccc(Cl)cc3CCc3cccnc32)CC1` [Loratadine] (compound 10 µM), the “phospho-S6 immunofluorescence (z-score)” value falls from -0.17 to -1.77.

Compared with `CC(=O)Oc1cc(C(C)C)c(OCCN(C)C)cc1C` [Moxisylyte (hydrochloride)] (compound 10 µM), `COc1cc(C(=O)N(CCCc2ccccc2)Cc2ccc(CC(=O)O)cc2)cc(OC)c1C` (compound 10 µM) is lower in “phospho-S6 immunofluorescence (z-score)” value: 0.49 for the first, -0.21 for the second.

First: Cc1noc(-c2ccc(-c3ccc(CC(=O)O)cc3)cc2)c1NC(=O)OC(C)c1ccccc1Cl (configuration not stated) (compound 10 µM)
Second: CCOC(=O)c1ccc(-n2cc(Cc3cnc(OCC)nc3)c(=O)nc2SCc2ccc(F)cc2)cc1 (compound 10 µM)
The “phospho-S6 immunofluorescence (z-score)” value of the first is higher: 0.23 for the first, -3.26 for the second.

First: c1ccc(CN(CC2=NCCN2)c2ccccc2)cc1 [Antazoline (hydrochloride)] (compound 10 µM)
Second: c1ccc2c(CC3=NCCN3)cccc2c1 [Naphazoline (hydrochloride)] (compound 10 µM)
The “phospho-S6 immunofluorescence (z-score)” value of the first is higher: 0.27 for the first, -0.78 for the second.

First: O=C(Nc1ccc([N+](=O)[O-])cc1O)Nc1ccccc1Br (compound 10 µM)
Second: CC(C)c1cc(-c2ccc(F)c3ccccc23)nc(N)n1 (compound 10 µM)
The “phospho-S6 immunofluorescence (z-score)” value of the first is lower: -1.44 for the first, -1.03 for the second.

First: CN(C)CCN(Cc1ccccc1)c1ccccn1 [Tripelennamine (hydrochloride)] (compound 10 µM)
Second: CN(C)CCC(c1ccc(Br)cc1)c1ccccn1 (configuration not stated) [Brompheniramine (maleate)] (compound 10 µM)
The “phospho-S6 immunofluorescence (z-score)” value of the first is lower: -0.07 for the first, 0.58 for the second.

Compared with `O=C(O)CC1CCC2(CC1)CCN(c1cc(OC(F)(F)F)ccc1Cl)CC2` (compound 10 µM), `OCCN1CCN(CCCN2c3ccccc3Sc3ccc(C(F)(F)F)cc32)CC1` [Fluphenazine (dihydrochloride)] (compound 10 µM) is lower in “phospho-S6 immunofluorescence (z-score)” value: 0.09 for the first, -3.94 for the second.

Going from `CC[C@H](C)[C@@H]1NC(=O)[C@H](Cc2ccc(O)cc2)NC(=O)[C@@H](N)CSSC[C@@H](C(=O)N2CCC[C@H]2C(=O)N[C@@H](CC(C)C)C(=O)NCC(N)=O)NC(=O)[C@H](CC(N)=O)NC(=O)[C@H](CCC(N)=O)NC1=O` [Oxytocin (acetate)] (compound 10 µM) to `CC(C)OC(=O)CCC/C=C\C[C@@H]1[C@@H](CC[C@@H](O)CCc2ccccc2)[C@H](O)C[C@@H]1O` [Latanoprost] (compound 10 µM), the “phospho-S6 immunofluorescence (z-score)” value rises from -0.77 to 0.61.

Compared with `CN(C)C(=O)C(CCN1CCC(O)(c2ccc(Cl)cc2)CC1)(c1ccccc1)c1ccccc1` [Loperamide (hydrochloride)] (compound 10 µM), `OCCOCCN1CCN(C(c2ccccc2)c2ccccc2)CC1` [Decloxizine (dihydrochloride)] (compound 10 µM) is higher in “phospho-S6 immunofluorescence (z-score)” value: -1.31 for the first, 0.55 for the second.

First: O=c1ccc2ccc(OCCCCN3CCN(c4cccc5sccc45)CC3)cc2[nH]1 [Brexpiprazole] (compound 10 µM)
Second: CCc1cnc(N2CCC(c3nc(COc4ccc(-n5cnnn5)cc4)cs3)CC2)nc1 (compound 10 µM)
The “phospho-S6 immunofluorescence (z-score)” value of the first is lower: -5.22 for the first, -3.23 for the second.

Going from `Cc1cccc(C#Cc2ccccc2)n1` [MPEP (Hydrochloride)] (compound 10 µM) to `CN1CCc2c(c3ccccc3n2Cc2ccccc2)C1` [Mebhydrolin (napadisylate)] (compound 10 µM), the “phospho-S6 immunofluorescence (z-score)” value rises from -0.92 to -0.29.

First: OCC1OC(n2cnc3c(NCCc4ccccc4)ncnc32)C(O)C1O (configuration not stated) [N6-(2-Phenylethyl)adenosine] (compound 10 µM)
Second: c1ccc2c(c1)N=C(N1CCNCC1)c1ccccc1N2 [DREADD agonist 21] (compound 10 µM)
The “phospho-S6 immunofluorescence (z-score)” value of the first is higher: 0.87 for the first, -0.11 for the second.

Compared with `CC(=O)OCC(=O)[C@@]1(O)[C@H](C)C[C@H]2[C@@H]3CCC4=CC(=O)C=C[C@]4(C)[C@@]3(F)[C@@H](O)C[C@@]21C` [Dexamethasone (acetate)] (compound 10 µM), `CCC(=O)O[C@]1(C(=O)SCF)[C@H](C)C[C@H]2[C@@H]3C[C@H](F)C4=CC(=O)C=C[C@]4(C)[C@@]3(F)[C@@H](O)C[C@@]21C` [Fluticasone (propionate)] (compound 10 µM) is higher in “phospho-S6 immunofluorescence (z-score)” value: 0.07 for the first, 0.26 for the second.

Compared with `CC[N+](CC)(CC)CCOc1cccc(OCC[N+](CC)(CC)CC)c1OCC[N+](CC)(CC)CC` [Gallamine Triethiodide] (compound 10 µM), `CNCC(O)c1ccc(O)c(O)c1` [L-Epinephrine] (compound 10 µM) is lower in “phospho-S6 immunofluorescence (z-score)” value: 0.5 for the first, 0.44 for the second.

Compared with `C[C@@H](O[C@H]1OCCN(Cc2n[nH]c(=O)[nH]2)[C@H]1c1ccc(F)cc1)c1cc(C(F)(F)F)cc(C(F)(F)F)c1` [Aprepitant] (compound 10 µM), `CC#C[C@]1(O)CC[C@H]2[C@@H]3CCC4=CC(=O)CCC4=C3[C@@H](c3ccc(N(C)C)cc3)C[C@@]21C` [Mifepristone] (compound 10 µM) is lower in “phospho-S6 immunofluorescence (z-score)” value: -1.22 for the first, -2.47 for the second.

In the case of `CC(=O)OCC(=O)[C@@]1(O)CC[C@H]2[C@@H]3CCC4=CC(=O)CC[C@]4(C)[C@H]3C(=O)C[C@@]21C` [Cortisone (acetate)] (compound 10 µM), the “phospho-S6 immunofluorescence (z-score)” value is reported as 0.51.
